Measured values reported in PubChem BioAssay.
Activity calls are given as the source filed them.

Tests used:
[1] = test system: Wnt5a (protein binding on small-molecule microarray); test: small molecules binding Wnt5a protein – biophysical, small-molecule microarray, 635/667 nm fluorescence, primary screen (AID 1142); settings: 635 nm fluorescence, higher = more signal;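 note: fluorescence read at 667 nm with signal to noise per printed feature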
[2] = ATP-based viability of Huh7 replicon cells – cell-based, CellTiter-Glo luminescence, basal, 48 h, cytotoxicity control for HCV replication inhibitor project, primary screen (AID 1143); settings: higher = more signal, called active from +8 up or from −8 down;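 note: Huh7 hepatoma cells carrying a hepatitis C replication reporter with no stimulus; test concentration not given here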
[3] = basal CRE-LacZ reporter activity in PC12 – cell-based, unstimulated, primary screen (AID 1145); settings: no forskolin, luminescence, 4.5 h, higher = more signal, called active from +8 up or from −8 down
[4] = forskolin-driven CRE-LacZ activity in PC12 – cell-based, CRE-LacZ reporter, forskolin-stimulated, primary screen (AID 1146); settings: luminescence, 4.5 h, higher = more signal, called active from +8 up or from −8 down;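 note: PC12 cells with 6xCRE LacZ reporter stimulated by forskolin 10 µM; beta-galactosidase reporter signal reflecting CREB driven transcription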
[5] = target: Streptavidin (Streptomyces avidinii) (UniProt P22629); test: compounds binding control protein streptavidin – biophysical, small-molecule microarray, 635/667 nm fluorescence, artefact control for SMM compound annotation, primary screen (AID 1147); settings: higher = more signal;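 note: signal reflects streptavidin binding to arrayed compounds as a control protein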
[6] = probe aInhba binding on compound microarray – biochemical, small-molecule microarray, 635/667 nm fluorescence, primary screen (AID 1148); settings: higher = more signal;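 note: score merges 667nm spot fluorescence with signal-to-noise for antibody binding to printed compounds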
Torsin-1A (Homo sapiens) [7] = target: Torsin-1A (Homo sapiens) (UniProt O14656); test: TOR1A wild-type binding on microarray – cell lysate, small-molecule microarray, lysate, 635/667 nm, primary screen (AID 1149); settings: COS7 hTOR1A-WT lysate, 635 nm fluorescence, higher = more signal
Torsin-1A (Homo sapiens) [8] = target: Torsin-1A (Homo sapiens) (UniProt O14656); test: torsin A mutant lysate binding on microarrays – cell lysate, small-molecule microarray, COS7 lysate, 635/667 nm fluorescence, primary screen (AID 1150); settings: COS7 hTOR1A mutant lysate, 635 nm fluorescence, higher = more signal;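 note: score pools 667 nm emission and signal to noise measuring lysate protein binding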
[9] = test system: Sonic hedgehog protein (Shh); test: Sonic hedgehog microarray binding compounds – biochemical, small-molecule microarray, 635/667 nm fluorescence, primary screen (AID 1151); settings: 635 nm fluorescence, higher = more signal;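 note: Shh protein binding to compounds spotted on small-molecule microarray slides; score combines spot fluorescence intensity with signal-to-noise across triplicate slides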
[10] = optical density shifts of acrAB sulA E. coli – strain DRC41, OD650, 48 h, E. coli filamentation inducer project, primary screen (AID 1152); settings: higher = more signal, called active from +8 up or from −8 down;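 note: E. coli MC1000 strain DRC41 lacking acrAB efflux pump and sulA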
[11] = probe aLefty1 binding on compound microarray – biochemical, small-molecule microarray, 635/667 nm fluorescence, primary screen (AID 1153); settings: higher = more signal;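 note: score merges spot fluorescence with signal-to-noise ratio from the scanned slide images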
[12] = plasmodial surface anion channel blockers, osmotic lysis – cell-based, P. falciparum Indochina, OD700, 1 h, primary screen (AID 1154); settings: P. falciparum Indochina infected RBC osmotic lysis, higher = more signal, called active from +8 up or from −8 down
[13] = plasmodial surface anion channel blockers, osmotic lysis – cell-based, P. falciparum Indochina, OD700, 2 h, primary screen (AID 1155);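 note: lysis reports solute entry through the parasite surface anion channel PSAC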; settings: P. falciparum Indochina infected erythrocytes, higher = more signal, called active from +8 up or from −8 down
[14] = changes in parasitized red cell lysis, either direction – P. falciparum Indochina, OD700, 3 h, PSAC antagonist project, primary screen (AID 1156); settings: P. falciparum-infected erythrocytes, osmotic lysis, higher = more signal, called active from +8 up or from −8 down
[15] = plasmodial surface anion channel blockers, osmotic lysis – cell-based, P. falciparum Indochina, OD700, 18 h, primary screen (AID 1157); settings: P. falciparum Indochina infected erythrocytes, osmotic lysis OD700, 18 h; higher = more signal, called active from +8 up or from −8 down
[16] = S6 kinase pathway phospho-S6 level changes – cell-based, A549, cytoblot, luminescence, serum-stimulated, primary screen (AID 1158); settings: 5 h, higher = more signal;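 note: serum-stimulated A549 lung adenocarcinoma cells; signal is phosphorylated S6 detected by cytoblot immunostaining with HRP secondary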
[17] = target: NADPH oxidase 2 (Homo sapiens) (UniProt P04839); test: compounds shifting NOX2 Amplex Red fluorescence – cell-based, HEK293-NOX2, PMA-stimulated, NOX inhibitor project, primary screen (AID 1159); settings: 45 min, higher = more signal, called active from +8 up or from −8 down; note: test concentration not given here
[18] = target: NADPH oxidase 4 (Homo sapiens) (UniProt Q9NPH5); test: compounds shifting NOX4 Amplex Red fluorescence – cell-based, HEK293-NOX4, tetracycline-induced, NOX inhibitor project, primary screen (AID 1160); settings: HEK293-NOX4, Amplex Red H2O2 fluorescence, 45 min; higher = more signal, called active from +8 up or from −8 down
[19] = target: NADPH oxidase 5 (Homo sapiens) (UniProt Q96PH1); test: compounds shifting NOX5 Amplex Red fluorescence – cell-based, HEK293-NOX5, NOX inhibitor project, primary screen (AID 1161); settings: HEK293-NOX5, ionomycin, 45 min, higher = more signal
[20] = compound effects on lung adenocarcinoma cell viability – A549, calcein-AM fluorescence, 48 h, basal, profiling panel (AID 1162); settings: higher = more signal; note: test concentration not given here

Chain of NADPH oxidase 5 (Homo sapiens) (Q96PH1 whole entry, looked up): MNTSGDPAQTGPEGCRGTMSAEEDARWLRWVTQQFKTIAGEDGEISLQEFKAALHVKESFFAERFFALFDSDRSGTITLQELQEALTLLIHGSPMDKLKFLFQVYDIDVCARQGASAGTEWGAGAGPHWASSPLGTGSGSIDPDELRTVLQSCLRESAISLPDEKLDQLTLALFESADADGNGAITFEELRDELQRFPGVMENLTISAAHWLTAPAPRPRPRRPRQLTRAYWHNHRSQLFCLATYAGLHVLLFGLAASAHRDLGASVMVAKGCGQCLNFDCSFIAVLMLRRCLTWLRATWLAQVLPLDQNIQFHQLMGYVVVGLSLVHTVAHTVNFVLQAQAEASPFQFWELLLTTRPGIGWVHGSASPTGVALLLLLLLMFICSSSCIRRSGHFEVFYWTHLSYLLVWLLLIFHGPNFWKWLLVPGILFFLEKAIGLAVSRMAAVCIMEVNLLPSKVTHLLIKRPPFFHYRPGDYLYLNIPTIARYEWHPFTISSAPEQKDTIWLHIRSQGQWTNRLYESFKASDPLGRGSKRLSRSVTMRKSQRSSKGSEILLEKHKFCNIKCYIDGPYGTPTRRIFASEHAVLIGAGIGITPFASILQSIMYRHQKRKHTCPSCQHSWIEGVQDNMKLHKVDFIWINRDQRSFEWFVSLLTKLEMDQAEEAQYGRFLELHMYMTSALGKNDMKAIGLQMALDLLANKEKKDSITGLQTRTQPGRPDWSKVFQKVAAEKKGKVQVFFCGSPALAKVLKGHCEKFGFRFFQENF
Chain of NADPH oxidase 2 (Homo sapiens) (P04839 whole entry, looked up): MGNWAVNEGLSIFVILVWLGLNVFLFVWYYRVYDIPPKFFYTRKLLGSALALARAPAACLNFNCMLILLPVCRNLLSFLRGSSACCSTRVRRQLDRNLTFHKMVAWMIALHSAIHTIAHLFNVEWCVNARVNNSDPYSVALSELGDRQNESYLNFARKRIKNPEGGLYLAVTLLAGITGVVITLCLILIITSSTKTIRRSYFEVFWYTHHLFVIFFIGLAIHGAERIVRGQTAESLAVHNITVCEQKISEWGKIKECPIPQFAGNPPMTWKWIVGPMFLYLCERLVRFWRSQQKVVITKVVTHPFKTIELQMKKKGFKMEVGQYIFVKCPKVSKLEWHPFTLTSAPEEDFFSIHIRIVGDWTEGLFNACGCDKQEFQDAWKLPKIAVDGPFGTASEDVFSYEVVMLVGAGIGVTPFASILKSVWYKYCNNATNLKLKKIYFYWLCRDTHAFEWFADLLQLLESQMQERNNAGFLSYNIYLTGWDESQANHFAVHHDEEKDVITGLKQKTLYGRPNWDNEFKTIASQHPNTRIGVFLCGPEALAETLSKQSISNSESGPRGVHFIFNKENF
Chain of Torsin-1A (Homo sapiens) (O14656 whole entry, looked up): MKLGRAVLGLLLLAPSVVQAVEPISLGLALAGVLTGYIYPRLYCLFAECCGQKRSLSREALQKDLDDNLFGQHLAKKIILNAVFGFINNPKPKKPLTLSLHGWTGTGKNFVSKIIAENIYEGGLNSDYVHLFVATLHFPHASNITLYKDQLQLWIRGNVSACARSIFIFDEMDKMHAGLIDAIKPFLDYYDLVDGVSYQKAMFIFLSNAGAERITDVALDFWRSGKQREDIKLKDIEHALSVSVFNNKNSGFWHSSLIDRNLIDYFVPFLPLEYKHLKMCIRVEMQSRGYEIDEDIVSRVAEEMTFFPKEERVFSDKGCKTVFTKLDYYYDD
Chain of NADPH oxidase 4 (Homo sapiens) (Q9NPH5 whole entry, looked up): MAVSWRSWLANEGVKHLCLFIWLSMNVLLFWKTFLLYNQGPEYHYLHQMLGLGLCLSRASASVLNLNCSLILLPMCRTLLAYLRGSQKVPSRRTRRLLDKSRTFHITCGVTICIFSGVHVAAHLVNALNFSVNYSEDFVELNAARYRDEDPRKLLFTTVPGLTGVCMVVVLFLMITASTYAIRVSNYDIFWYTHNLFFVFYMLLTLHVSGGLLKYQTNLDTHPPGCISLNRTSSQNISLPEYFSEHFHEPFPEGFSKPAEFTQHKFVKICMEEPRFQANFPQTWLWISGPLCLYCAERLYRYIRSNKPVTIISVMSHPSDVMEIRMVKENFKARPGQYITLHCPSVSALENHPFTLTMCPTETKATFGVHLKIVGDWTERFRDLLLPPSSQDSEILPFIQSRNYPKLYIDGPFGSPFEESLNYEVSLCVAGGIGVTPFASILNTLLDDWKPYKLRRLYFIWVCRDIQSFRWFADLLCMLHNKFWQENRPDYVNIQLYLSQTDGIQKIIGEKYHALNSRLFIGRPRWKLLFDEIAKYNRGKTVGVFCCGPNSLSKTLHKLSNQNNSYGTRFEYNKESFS
Chain of Streptavidin (Streptomyces avidinii) (P22629 whole entry, looked up): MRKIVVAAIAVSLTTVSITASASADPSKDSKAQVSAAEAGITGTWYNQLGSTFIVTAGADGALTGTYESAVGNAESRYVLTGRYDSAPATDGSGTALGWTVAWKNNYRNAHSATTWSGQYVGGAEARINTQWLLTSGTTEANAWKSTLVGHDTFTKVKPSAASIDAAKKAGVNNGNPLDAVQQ

SMILES	composite z-score [1]	z-score [2]	z-score [3]	z-score [4]	composite z-score [5]	composite z-score [6]	composite z-score (Torsin-1A (Homo sapiens) [7])	composite z-score (Torsin-1A (Homo sapiens) [8])	composite z-score [9]	z-score [10]	composite z-score [11]	z-score [12]	z-score [13]	z-score [14]	z-score [15]	z-score [16]	z-score [17]	z-score [18]	z-score [19]	z-score [20]
CC(C)C(=C=CC[C@@H](O)c1ccc(CO)o1)CCO	0.502	-0.105 (inactive)	0.681 (inactive)	-1.82 (inactive)	-0.294	-0.0986	1.65	0.289	1.48	1.38 (inactive)	-0.147	1.95 (inactive)	0.236 (inactive)	0.311 (inactive)	0.0124 (inactive)	-0.109	1.62 (inactive)	1.64 (inactive)	1.49	2.76
NCCCCCCNC(=O)[C@@H]1C[C@@H]2C(=O)N[C@@H](Cc3ccccc3)C(=O)N2[C@@H]1c1ccc(O)cc1	0.0167	-0.136 (inactive)	1.52 (inactive)	-1.12 (inactive)	0.91	0.229	0.104	0.416	0.507	0.717 (inactive)	0.443	3.47 (inactive)	0.374 (inactive)	-6.59 (inactive)	0.276 (inactive)	-0.118	1.18 (inactive)	1.3 (inactive)	0.846	0.987
CC(C)(C)OC(=O)CC[C@@]12N=C(c3ccc(OCCCO)cc3)O[C@@H]1c1ccccc1CN(Cc1ccccc1)C2=O	0.822	-4.74 (inactive)	0.344 (inactive)	-2.32 (inactive)	0.197	0.0756	0.161	-0.0105	1.04	0.71 (inactive)	0.33	28 (active)	25.8 (active)	2.02 (inactive)	2.14 (inactive)	0.302	0.622 (inactive)	-0.441 (inactive)	-1.44	-0.633
COc1ccc([Si](C)(C)[C@H]2[C@H](CC(=O)N(CCO)Cc3ccccc3)O[C@@]3(C(=O)N(Cc4cccc(N5C(=O)COc6ccccc65)c4)c4ccccc43)[C@@H]2C)cc1	0.223	-3.26 (inactive)	2.61 (inactive)	-1.58 (inactive)	0.224	0.0566	0.275	0.493	2.03	2.01 (inactive)	0.0437	12.7 (active)	2.77 (inactive)	0.144 (inactive)	1.28 (inactive)	0.721	0.0235 (inactive)	0.789 (inactive)	2.17	0.0715
CC1CC/C=C\[C@H]2OC34C=CCN(C(C)C)C(=O)[C@H]3N(C(CO)C(C)C)C(=O)[C@@H]4C2C(=O)O1 (stereo not given in full)	-0.0784	0.114 (inactive)	-0.346 (inactive)	-0.791 (inactive)	-1.28	-0.133	-0.87	-0.22	-0.137	2.16 (inactive)	-0.225	1.3 (inactive)	-0.74 (inactive)	0.604 (inactive)	-0.531 (inactive)	0.0551	1.49 (inactive)	0.743 (inactive)	1.79	1.06
CCCCC(=C=CC[C@H](O)c1cccc(OCCO)c1)CCO	-0.0668	-0.081 (inactive)	4.86 (inactive)	-0.679 (inactive)	-0.209	0.0355	1.13	0.983	0.242	0.892 (inactive)	0.37	11.4 (active)	1.91 (inactive)	1.2 (inactive)	0.774 (inactive)	-0.679	1.06 (inactive)	0.362 (inactive)	-1.64	1.13
O=C1O[C@@H](c2ccccc2)[C@@H](c2ccccc2)N2[C@@H](c3ccc(OCCO)cc3)[C@]3(C(=O)Nc4ccc(C#CC5(O)CCCCCC5)cc43)[C@@H](C(=O)NC[C@H](O)c3ccccc3)[C@H]12	0.432	-3.51 (inactive)	0.0776 (inactive)	-1.71 (inactive)	0.866	0.0827	1.2	0.711	0.855	2.35 (inactive)	0.339	1.21 (inactive)	0.484 (inactive)	-0.206 (inactive)	-0.863 (inactive)	1.13	1.37 (inactive)	1.14 (inactive)	0.427	0.71
CCCCC(=C=CC[C@@H](O)c1ccc(OCCO)cc1)C[C@@H](O)c1cc(Cl)cc(Cl)c1O	0.145	-2.71 (inactive)	14.3 (active)	-2.04 (inactive)	0.414	0.0536	-0.0726	1.01	0.184	1.55 (inactive)	-0.147	20.3 (active)	4.24 (inactive)	1.41 (inactive)	0.159 (inactive)	0.903	0.444 (inactive)	0.55 (inactive)	-1.14	2.24
COc1ccc(C#Cc2ccc3c(c2)[C@]2(C(=O)N3)[C@H](c3ccc(O)cc3)N3[C@H](c4ccccc4)[C@H](c4ccccc4)OC(=O)[C@H]3[C@@H]2C(=O)N2CCN(c3ncccn3)CC2)cc1	0.167	-1.76 (inactive)	0.478 (inactive)	0.708 (inactive)	1.13	0.18	0.246	0.923	0.262	1.77 (inactive)	0.312	1.28 (inactive)	0.22 (inactive)	1.19 (inactive)	0.564 (inactive)	0.26	0.393 (inactive)	0.0458 (inactive)	1.21	0.214
COC(=O)C(CC#Cc1ccc2c(c1)[C@]1(C(=O)N2)[C@H](C(N)=O)[C@H]2C(=O)O[C@H](c3ccccc3)[C@H](c3ccccc3)N2[C@@H]1c1ccc(O)cc1)C(=O)OC	-0.156	-0.229 (inactive)	0.182 (inactive)	-0.909 (inactive)	-1.09	-0.504	-0.372	0.488	-0.295	1.66 (inactive)	-0.696	14.5 (active)	1.23 (inactive)	0.974 (inactive)	0.37 (inactive)	0.331	1.32 (inactive)	0.297 (inactive)	1.1	0.685
COCCOC(=O)N1C(=O)[C@@]2(c3cc(C#CC4(O)CCCCCC4)ccc31)[C@H](c1ccccc1OCCO)N1[C@H](c3ccccc3)[C@H](c3ccccc3)OC(=O)[C@H]1[C@@H]2C(=O)Nc1nc2ccccc2s1	0.478	-4.73 (inactive)	0.802 (inactive)	-1.05 (inactive)	0.16	-0.0468	1.2	0.663	1.52	2.49 (inactive)	-0.105	3.33 (inactive)	0.299 (inactive)	0.851 (inactive)	-0.515 (inactive)	1.02	1.27 (inactive)	-0.694 (inactive)	0.339	-0.997
CC(C)(C)OC(=O)CC[C@]1(C(=O)NCc2ccccc2)COC(c2ccc(OCCCO)cc2)=N1	0.433	-1.47 (inactive)	1.7 (inactive)	-1.32 (inactive)	0.74	-0.0308	-0.208	1.11	-0.743	2.02 (inactive)	0.0738	18.7 (active)	1.92 (inactive)	1.99 (inactive)	-1.39 (inactive)	0.719	0.117 (inactive)	0.804 (inactive)	-1.01	0.661
C=CC[C@@H](OC(=O)Nc1ccc(SC)cc1)c1ccc(OCCO)cc1	-0.248	-0.89 (inactive)	14.4 (active)	-0.595 (inactive)	-0.761	-0.202	1.76	0.972	0.43	-0.0217 (inactive)	0.197	27.1 (active)	18.6 (active)	0.616 (inactive)	-0.016 (inactive)	-0.506	-2.02 (inactive)	-0.346 (inactive)	-2.26	1.13
CCCCCN1CC=CC23O[C@@H]4/C=C\CCC(C)OC(=O)C4[C@H]2C(=O)N(CCCO)[C@@H]3C1=O (stereo not given in full)	0.0429	-1.37 (inactive)	0.487 (inactive)	0.213 (inactive)	-0.67	-0.245	0.26	-0.147	-0.0977	1.5 (inactive)	-0.229	-0.404 (inactive)	-0.0816 (inactive)	0.787 (inactive)	0.281 (inactive)	0.0147	1.86 (inactive)	0.381 (inactive)	2.57	-0.367
CCOC(=O)C[C@H]1[C@H](OC(=O)Cc2ccc3c(c2)OCO3)[C@@H](NC(=O)c2ccc3ccccc3c2)c2cc(OCCCO)ccc2N1C(=O)c1ccc2ccccc2n1	0.0364	-2.81 (inactive)	7.41 (inactive)	-1.37 (inactive)	0.398	0.219	0.0253	0.107	0.555	0.869 (inactive)	0.169	11.8 (active)	1.44 (inactive)	-0.859 (inactive)	0.0679 (inactive)	1.49	0.0194 (inactive)	-0.0398 (inactive)	-3.84	3.85
